In the library only some 10% were active in any assay of this set; here they are far more common.
G9a block – inhibitors of human histone lysine methyltransferase G9a; Q96KQ7; G9a H3K9 monomethylation, AlphaScreen, 2 h; Potency, µM (series often up to 102 µM), actives largely listed as inhibitors; 8.8% of 350,000 active; note: nearly all actives have a fitted effect of over 75% in size
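Compounds were preincubated with 20 nM G9a for 15 min, after which biotinylated H3K9 peptide (500 nM) and SAM (20 uM) started a 2 h room-temperature reaction. Monomethylated product was quantified by antibody-based AlphaScreen chemiluminescence.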
BAZ2B inh – blocks human BAZ2B. 4.4% of 360,000 active. AlphaScreen BAZ2B-H3K14Ac peptide displacement. Q9UIF8. Potency, µM (series often up to 114 µM), hits mostly inhibitors; note: nearly all actives have a fitted effect of over 60% in size
Target sequence (Q9UIF8 whole entry, looked up): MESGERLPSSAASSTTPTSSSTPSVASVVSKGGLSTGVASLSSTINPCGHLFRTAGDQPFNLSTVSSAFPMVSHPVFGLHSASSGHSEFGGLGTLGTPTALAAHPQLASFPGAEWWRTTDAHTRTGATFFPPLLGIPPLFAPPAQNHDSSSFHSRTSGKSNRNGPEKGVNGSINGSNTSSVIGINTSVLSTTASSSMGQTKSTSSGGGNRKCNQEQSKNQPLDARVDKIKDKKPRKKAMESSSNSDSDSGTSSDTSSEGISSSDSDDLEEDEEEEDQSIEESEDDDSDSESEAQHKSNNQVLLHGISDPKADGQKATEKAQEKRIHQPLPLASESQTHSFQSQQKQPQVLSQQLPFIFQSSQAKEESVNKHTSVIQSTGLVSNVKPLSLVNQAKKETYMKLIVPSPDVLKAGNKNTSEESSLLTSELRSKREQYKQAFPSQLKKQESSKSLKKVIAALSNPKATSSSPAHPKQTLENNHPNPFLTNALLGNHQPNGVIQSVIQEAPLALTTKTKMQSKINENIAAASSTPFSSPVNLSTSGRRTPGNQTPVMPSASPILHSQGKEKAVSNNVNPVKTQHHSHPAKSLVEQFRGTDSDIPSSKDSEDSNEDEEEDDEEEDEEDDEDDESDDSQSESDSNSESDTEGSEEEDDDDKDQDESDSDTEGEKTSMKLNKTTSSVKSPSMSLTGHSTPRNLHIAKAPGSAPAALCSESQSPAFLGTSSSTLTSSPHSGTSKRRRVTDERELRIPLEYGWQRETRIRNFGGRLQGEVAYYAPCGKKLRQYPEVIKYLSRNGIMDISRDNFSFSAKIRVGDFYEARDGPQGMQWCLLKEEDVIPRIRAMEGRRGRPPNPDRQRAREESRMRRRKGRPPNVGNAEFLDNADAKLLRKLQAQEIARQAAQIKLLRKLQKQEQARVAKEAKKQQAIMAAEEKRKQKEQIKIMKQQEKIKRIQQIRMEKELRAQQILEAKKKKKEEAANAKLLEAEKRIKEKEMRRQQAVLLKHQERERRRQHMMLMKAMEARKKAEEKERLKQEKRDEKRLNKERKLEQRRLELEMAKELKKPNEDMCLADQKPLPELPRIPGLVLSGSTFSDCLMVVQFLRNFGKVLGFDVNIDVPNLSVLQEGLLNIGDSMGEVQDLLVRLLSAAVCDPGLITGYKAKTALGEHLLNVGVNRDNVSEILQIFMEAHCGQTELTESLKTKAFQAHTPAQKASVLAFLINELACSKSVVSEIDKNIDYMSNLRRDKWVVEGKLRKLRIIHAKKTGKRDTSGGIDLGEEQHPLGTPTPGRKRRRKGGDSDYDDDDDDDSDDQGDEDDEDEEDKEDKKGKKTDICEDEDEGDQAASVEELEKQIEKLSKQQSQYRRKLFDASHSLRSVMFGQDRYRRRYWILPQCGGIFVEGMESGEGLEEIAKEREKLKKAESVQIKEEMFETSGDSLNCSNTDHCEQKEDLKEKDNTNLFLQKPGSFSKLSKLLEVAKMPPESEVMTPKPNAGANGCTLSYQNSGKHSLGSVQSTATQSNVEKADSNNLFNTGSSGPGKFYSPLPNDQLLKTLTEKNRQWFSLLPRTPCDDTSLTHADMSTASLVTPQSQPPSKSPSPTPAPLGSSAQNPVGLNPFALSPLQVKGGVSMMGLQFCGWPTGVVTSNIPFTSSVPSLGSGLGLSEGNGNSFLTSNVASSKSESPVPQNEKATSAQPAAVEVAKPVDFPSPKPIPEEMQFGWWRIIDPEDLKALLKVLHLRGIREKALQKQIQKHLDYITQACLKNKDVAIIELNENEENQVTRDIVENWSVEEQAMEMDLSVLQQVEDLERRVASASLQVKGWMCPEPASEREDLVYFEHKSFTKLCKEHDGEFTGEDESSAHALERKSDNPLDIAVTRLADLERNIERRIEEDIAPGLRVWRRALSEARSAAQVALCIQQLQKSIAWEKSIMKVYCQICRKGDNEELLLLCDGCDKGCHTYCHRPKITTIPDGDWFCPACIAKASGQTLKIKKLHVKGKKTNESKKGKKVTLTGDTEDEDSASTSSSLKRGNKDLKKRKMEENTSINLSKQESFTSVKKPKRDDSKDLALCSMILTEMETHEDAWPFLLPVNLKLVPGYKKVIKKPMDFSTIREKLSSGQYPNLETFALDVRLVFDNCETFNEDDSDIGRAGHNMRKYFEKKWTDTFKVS
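Inhibition is scored as reduced AlphaScreen emission. The BAZ2B/b-H3(5-23)K14Ac complex (50 nM each) in PBS pH 7.4, 0.01% Tween-20 meets compound (up to 110 uM) for 30 min at RT before bead addition.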
HP1b binding inh – inhibitors of HP1-beta chromodomain binding to methylated histone tails | Potency, µM (top dose mostly 114 µM), actives largely listed as inhibitors | 0.56% of 390,000 active | AID 540317 | AlphaScreen HP1-beta / biotin-H3K9me3 peptide binding | P83916; note: nearly all actives have a fitted effect of over 70% in size
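Compound inhibition of the preformed complex between 50 nM HP1-beta and 50 nM biotinylated H3K9me3 peptide was read by AlphaScreen. Buffer was PBS pH 7.4 with 0.01% Tween-20. Incubations ran 30 min at room temperature, with 10 ug/mL donor/acceptor beads.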
JMJD2A Tudor – JMJD2A Tudor domain (human) inhibition | AlphaScreen JMJD2A-Tudor / H3K4me3 peptide binding | O75164 | 4.4% of 390,000 active | Potency, µM (titrated, usually from 114 µM), most hits filed as inhibitors; note: nearly all actives have a fitted effect of over 50% in size
GLS inhibitor – blocks human kidney-isoform glutaminase activity; O94925; GLS enzymatic activity, qHTS titration; Potency, µM (titrated, usually from 45.5 µM), hits mostly inhibitors; 0.21% of 410,000 active; AID 624170
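Glutamate formation by hKGA was monitored fluorometrically using coupled glutamate oxidase, HRP and Amplex Red. Substrate was added as 1 mM L-glutamine solution; incubation was 30 min at RT after an initial read.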
A number is an active result; [ ] = dose if it differs, or a comment. Calls come from the whole dose curve; as a rule, active = well fitted curve in the direction sought with a large enough effect; inconclusive = small, poorly fitted or top-dose-only effect, or another doubt; inactive = no such curve, though single readings can be large; an effect the other way counts as inactive or inconclusive.

For O=C(Nc1cccnc1)C12CC3CC(CC(C3)C1)C2 the results were G9a block inactive, BAZ2B inh inactive, HP1b binding inh inactive, JMJD2A Tudor inactive and GLS inhibitor inactive.
Screening O=C(c1cc2ccccc2o1)N1CCN(S(=O)(=O)c2cccs2)CC1 returned G9a block 16µM, BAZ2B inh inactive, HP1b binding inh inactive, JMJD2A Tudor inactive and GLS inhibitor inactive.
`COc1ccc(NC(=O)CSc2nc(-c3cccc(C)c3)[nH]c2-c2ccccc2)cc1OC` gave G9a block inconclusive, BAZ2B inh 22.4µM, HP1b binding inh inactive, JMJD2A Tudor inconclusive and GLS inhibitor inactive.
For CCCCCCCCCCCCCCC[C@@H](O)[C@H](CO)NC(C)=O the results were G9a block inactive.
For NC(=O)[C@@H]1CCCN1Cc1nc(Cc2ccccc2Cl)no1 the results were G9a block inactive, BAZ2B inh inactive, HP1b binding inh inactive, JMJD2A Tudor inactive and GLS inhibitor inactive.
`Cc1cn(C2OC(COC(=O)c3ccccc3)C(O)C2Cl)c(=O)[nH]c1=O` (stereo not drawn) gave G9a block 50µM, BAZ2B inh inactive, HP1b binding inh inactive, JMJD2A Tudor inactive and GLS inhibitor inactive.
For O=C(Nc1ccc(OC(F)(F)F)cc1)c1ccc2nc[nH]c2c1 the results were G9a block 50µM, BAZ2B inh inactive, HP1b binding inh inactive, JMJD2A Tudor inactive and GLS inhibitor inactive.
C/C(CC(=O)Nc1cccc(Br)c1)=N\NC(=O)c1ccc(O)cc1O was read as G9a block inactive, BAZ2B inh inactive, HP1b binding inh inactive, JMJD2A Tudor inactive and GLS inhibitor inactive.
`O=c1c2c(O)cc(O)cc2oc2ccc(O)c(O[C@@H]3O[C@H](CO)[C@@H](O)[C@H](O)[C@H]3O[C@H]3O[C@H](CO)[C@@H](O)[C@H](O)[C@H]3O)c12` gave G9a block inactive[12.7 µM], BAZ2B inh inactive, HP1b binding inh inactive, JMJD2A Tudor inactive and GLS inhibitor inactive.
`O=C(NC1CCCC1)c1ccc2c(c1)N(Cc1ccc(C(F)(F)F)cc1)C(=O)c1ccccc1S2` gave G9a block inactive, HP1b binding inh inactive, JMJD2A Tudor inactive and GLS inhibitor inactive.
For COc1cccc(N2CCN(C(=O)c3ccc(CS(=O)c4cccc(Cl)c4)o3)CC2)c1 (stereo not drawn) the results were G9a block inactive, BAZ2B inh inactive, HP1b binding inh inactive, JMJD2A Tudor inactive and GLS inhibitor inactive.
For CCOCCCNC(=O)C1CCN(Cc2ccc(OCc3ccccc3)c(OC)c2)CC1 the results were G9a block 50µM, BAZ2B inh inactive, HP1b binding inh inactive, JMJD2A Tudor inconclusive and GLS inhibitor inactive.
For C[C@@H]1CN([C@H](C)CO)C(=O)CCCn2nncc2CO[C@@H]1CN(C)S(=O)(=O)c1ccc2ccccc2c1 the results were GLS inhibitor inactive.
CCOC(=O)c1cnc(-n2[nH]c(C)c(Cc3ccccc3)c2=O)[nH]c1=O was read as G9a block inactive[12.7 µM], BAZ2B inh 2µM, HP1b binding inh inactive, JMJD2A Tudor 7.94µM and GLS inhibitor inactive.
`COc1cccc(Cc2n[nH]c(=S)n2Cc2ccco2)c1` gave G9a block 7.9µM, BAZ2B inh inactive, HP1b binding inh inactive, JMJD2A Tudor 14µM and GLS inhibitor inactive.
Cc1c(NC(=O)Nc2c(Cl)cccc2Cl)c(=O)n(-c2ccccc2)n1C was read as G9a block inactive, BAZ2B inh inactive, HP1b binding inh inactive, JMJD2A Tudor inactive and GLS inhibitor inactive.
Screening COC(=O)CCC(=O)NC(=S)Nc1ccc(S(=O)(=O)Nc2cc(OC)nc(OC)n2)cc1 returned G9a block 50.1µM, BAZ2B inh inactive, HP1b binding inh inactive, JMJD2A Tudor inactive and GLS inhibitor inactive.
Screening N#Cc1nc(-c2ccc(OCc3ccc(Cl)cc3)cc2)oc1N1CCCC1 returned HP1b binding inh inactive and JMJD2A Tudor inactive.
O=C(NCCCN1CCCC1)c1ccc(Cn2c(=S)[nH]c3ccc(Br)cc3c2=O)cc1 was read as G9a block 22.4µM and BAZ2B inh inactive.
